The list is not random: actives were taken first. Their share in the collection is about 18%.
DT40 TDP1 no CPT – qHTS for Inhibitors of human tyrosyl-DNA phosphodiesterase 1 (TDP1): qHTS in cells in absence of CPT | AID 686978, 2013 | DT40 Tdp1-/- hTDP1 cells, no CPT, ATP luminescence, 48 h | Potency, µM (series often up to 46.2 µM), for inactives: top-dose activity change, negative = growth inhibition, actives largely listed as inhibitors | actives 15% (n = 420,000); note: potency is the fitted concentration of half-maximal effect; nearly all actives have a fitted effect of over 55% in size
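Stably hTDP1-transfected Tdp1-null chicken DT40 cells were treated with library compounds minus camptothecin and grown for at least 48 hr at 37 °C, after which cellular ATP was quantified by luminescence.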
Six1-Eya2 inh – Six1/Eya2 interaction inhibition; Q15475+O00167; AlphaScreen GST-Six1/His-Eya2 binding, biochemical; hits give low values; activity change, % (test concentration not listed); actives 0.56% (n = 360,000); AID 651725; in the data active = activity change below about -65%; inconclusive = mostly about -30% to -63%
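Six1/Eya2 binding was read as AlphaScreen signal after compounds were pinned into GST-Six1 plus His-tagged Eya2 (5X stock 250/500 nM) in pH 8.0 Tris/NaCl/TCEP buffer, beads added, then incubated 1 h, 37 C, dark.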
TDP1 inh – inhibitors of human tyrosyl-DNA phosphodiesterase TDP1 | Q9NUW8 | recombinant TDP1, AlphaScreen DNA substrate cleavage | Potency, µM (highest dose often 130 µM), for the others: top-dose activity change, negative = inhibition, hits mostly inhibitors | actives 0.28% (n = 350,000) | AID 485290; note: potency is the fitted concentration of half-maximal effect; nearly all actives have a fitted effect of over 40% in size
Target sequence (Q9NUW8 whole entry, looked up): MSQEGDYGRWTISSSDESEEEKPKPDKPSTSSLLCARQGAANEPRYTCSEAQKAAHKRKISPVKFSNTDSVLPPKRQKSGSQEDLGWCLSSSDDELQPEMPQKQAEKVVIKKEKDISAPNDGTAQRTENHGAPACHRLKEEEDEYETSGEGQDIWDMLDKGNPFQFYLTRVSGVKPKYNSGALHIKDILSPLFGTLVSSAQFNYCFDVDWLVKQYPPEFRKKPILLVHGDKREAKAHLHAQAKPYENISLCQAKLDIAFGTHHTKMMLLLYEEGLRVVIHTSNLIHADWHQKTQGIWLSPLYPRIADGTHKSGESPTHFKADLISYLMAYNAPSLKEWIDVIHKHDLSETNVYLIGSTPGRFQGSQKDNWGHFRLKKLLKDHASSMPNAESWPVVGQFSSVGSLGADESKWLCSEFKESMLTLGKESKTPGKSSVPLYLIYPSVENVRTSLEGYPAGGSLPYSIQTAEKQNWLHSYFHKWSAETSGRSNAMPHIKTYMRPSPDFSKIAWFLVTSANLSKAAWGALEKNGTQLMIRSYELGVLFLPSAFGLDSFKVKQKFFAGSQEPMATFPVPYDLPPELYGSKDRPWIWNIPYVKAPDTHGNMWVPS
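Recombinant E. coli-expressed Tdp1 (1 nM) preincubated with compound 15 min at RT, then 5'-biotin/3'-phosphotyrosine-FITC DNA substrate (15 nM) added for 5 min. AlphaScreen beads (10 ug/ml) added, 10 min RT; tyrosine-FITC cleavage read as signal loss.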
TDP1 cell CPT – growth inhibition of DT40 Tdp1-/-;hTDP1 cells with camptothecin (screen for TDP1 inhibitors); chicken DT40 Tdp1-/-;hTDP1 cells + 20 nM CPT, ATP luminescence, 48 h; Potency, µM (doses to about 46.2 µM), without a hit: at the highest dose activity change, negative = growth inhibition, most hits filed as inhibitors; actives 12% (n = 420,000); note: potency is the fitted concentration of half-maximal effect; nearly all actives have a fitted effect of over 55% in size
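Cell growth measured by CellTiter-Glo luminescence after a minimum 48 h, 37 C compound exposure with 20 nM CPT in Tdp1-knockout DT40 cells stably expressing hTDP1, seeded 400/well; qHTS titration format.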
CtBP-E1A blk – inhibitors of CtBP/E1A interaction. actives 0.49% (n = 340,000). AlphaScreen GST-E1A/His-CtBP binding, 1536-well; hits give low values. activity change, % (no concentration beside the values). AID 651724; in the data active = activity change below about -65%; inconclusive = mostly about -30% to -63%
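In 5 uL wells, 23 nL compound meets equimolar GST-E1A and His-CtBP (5X stock 125 nM each) for 2 h, 37 °C. Beads (5X, 50 ug/mL) then 1 h, 37 °C, dark.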
IL1B secr inh – inflammasome signaling inhibition, IL-1 beta readout | THP-1 LPS/ATP IL-1B secretion, AlphaLISA, 16 h; hits give low values | activity change, % at 57.5 µM | actives 4.7% (n = 360,000); in the data active = activity change below about -50%; inconclusive = mostly about -30% to -49%
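THP-1 cells pretreated 1 hr with compounds (up to 57.5 uM final), then stimulated with LPS (250 ng/mL final) plus ATP (1.25 mM final); secreted IL-1B measured by AlphaLISA after 16 hr, decreased signal indicating inhibition.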
Numbers without * were called inactive; i = inactive; ? = inconclusive; nt = not tested or not shown; [ ] = dose if it differs, or a comment. Unless noted, calls come from the whole dose curve; as a rule, active = well fitted curve in the direction sought with a large enough effect; inconclusive = small, poorly fitted or top-dose-only effect, or another doubt; inactive = no such curve, though single readings can be large; an effect the other way counts as inactive or inconclusive. % is set by controls: 0 for no effect and ±100 for the full control effect.

SMILES	DT40 TDP1 no CPT	Six1-Eya2 inh	TDP1 inh	TDP1 cell CPT	CtBP-E1A blk	IL1B secr inh
O=C(CSc1nc(-c2ccc(F)cc2)nc2ccc(F)cc12)Nc1cccc(C(=O)O)c1	-25%	1	25µM*	1%	-12	16
CC(=NNc1ccc2ccccc2n1)c1ccccc1O	?	-9	nt	?	-11	-59*
CCOC(=O)c1cccc(N2C(=O)Nc3ccccc3N2O)c1	-1%	16	0%	-4%	20	3
COc1cccc(/C=C2\SC(=S)N(CCC(=O)NCCc3ccc(O)cc3)C2=O)c1	?	-9	3%	18µM*	-16	-85*
Cc1nc(C(=O)NCc2ccccc2)sc1C1(C)CC(c2ccccc2)=NO1 (stereo not given)	-27%	1	1%	?	4	-16
COc1ccc(C(=O)/C=C/c2ccc(OC)c(COc3ccc(F)cc3)c2)cc1	?	1	1%	?	7	-93*
O=S(=O)(c1ccc(Br)cc1)c1nc(-c2ccccc2)oc1NCCN1CCOCC1	?	-1	9%	?	-5	-61*
COc1c(C)cc(C(O)c2ncc(-c3ccc(Cl)cc3)[nH]2)cc1C (stereo not given)	?	-15	nt	?	-29	12
Cc1cc(C)n2c(SCC(=O)Nc3ccc(Cl)cn3)nnc2n1	nt	nt	5%	nt	nt	nt
COc1ccc(NC(=O)N(C)C[C@H]2Oc3c(NC(=O)NC(C)C)cccc3C(=O)N([C@H](C)CO)C[C@@H]2C)cc1	1%	7	1%	2%	-13	22
COc1ccc(NC(=O)Nc2cccc3c2O[C@H](CN(C)Cc2ccc(-c4ccccc4)cc2)[C@@H](C)CN([C@H](C)CO)C3=O)cc1	12µM*	-7	-2%	8.2µM*	-2	57
COc1cc(C2C(C#N)=C(N)N(Nc3ccccc3)C3=C2C(=O)CC(C)(C)C3)ccc1OCc1ccccc1 (stereo not given)	21µM*	-4	11%	?	-1	?
CC(C)(C)OC(=O)N[C@@H](COCc1ccccc1)C(=O)N[C@@H](CO)[C@H](O)[C@@H]1C[C@@H]1C(=O)N1CCCC1	-8%	38	nt	-21%	nt	21
CC(=O)N[C@@H](CCCNC(=N)N)C(=O)N[C@H](CC1CCCCC1)C(=O)N[C@@H]1CCC2SC[C@@H](C(=O)N[C@H](CCCNC(=N)N)C(=O)N[C@H](Cc3ccc(Cl)cc3)C(N)=O)N2C1=O (stereo not given in full)	nt	nt	9%	nt	nt	nt
CCOc1ccccc1N1CCN(C(=O)c2ccc(-c3ccc(OC(C)=O)cc3)cc2)CC1	?	-11	nt	?	nt	-8
COc1cc(C(=O)Nc2nc3ccc(C)cc3s2)ccc1OCc1c(C)noc1C	18µM*	-2	-2%	18µM*	-2	-6
CC(Oc1ccccc1Cl)C(=O)N(Cc1ccco1)C1CCS(=O)(=O)C1 (stereo not given)	-3%	-1	5%	-4%	1	7
Cc1c(C(=O)Nc2nc3ccccc3[nH]2)oc2ccc(Br)cc12	?	6	11%	?	-8	-6
CCOC(=O)N1CCN(S(=O)(=O)c2cn(C)c(=O)n(C)c2=O)CC1	0%	1	3%	11%	10	i
N#C/C(=C/c1ccccc1OCc1ccc(F)cc1)c1ccc(C(=O)O)cc1	11%	-4	nt	-9%	9	45
O=C(NCCCN1CCN(c2cccc(Cl)c2)CC1)c1ccc2nc(Cc3ccccc3)oc2c1	15µM*	nt	9%	23µM*	nt	nt
CN(C)c1ccc(-c2nc(-n3ccnc3)c3ccccc3n2)cc1	18µM*	nt	nt	13µM*	nt	nt
Cc1ccc2sc(N(CCCN(C)C)C(=O)c3ccc(S(=O)(=O)N4CCc5ccccc5C4)cc3)nc2c1C	4.1µM*	7	0%	4.6µM*	-15	-82*
Cc1ccc(S(=O)(=O)c2c(C)nn(C(C)(C)C)c2OC(=O)c2ccco2)cc1	?	4	4%	-24%	-6	34
CN1C(=O)Cc2cc(S(=O)(=O)CCC(=O)Nc3ccc(OC(F)(F)F)cc3)ccc21	-8%	nt	0%	5%	nt	nt
SMILES	DT40 TDP1 no CPT	Six1-Eya2 inh	TDP1 inh	TDP1 cell CPT	CtBP-E1A blk	IL1B secr inh
O=C1NC(=O)/C(=C\c2ccccc2OCc2cccc([N+](=O)[O-])c2)N1	-12%	-11	3%	-20%	nt	1
CN(C)c1ccc(-c2ccc([C@H]3[C@@H]4C=CCC[C@@]4(C)C(=O)N3Cc3ccccc3)c(F)c2)cc1	18µM*	?	8%	23µM*	?	0
COc1cc(O)c2c(=O)cc(C)oc2c1CC=C(C)C	-23%[9.04 µM]	nt	11%	3%[9.04 µM]	nt	nt
CCCc1cc(C(=O)Nc2ccc(F)c(Cl)c2)no1	?	17	9%	-26%	1	-18
C[C@@]12CCC=C[C@H]1[C@H](c1ccc(F)c(/C=C/c3ccccc3)c1)N(Cc1ccccc1)C2=O	16µM*	-7	0%	?	0	7
CCN(C(=O)C1CCCN(c2ncnc3c2nc2n3CCCCC2)C1)c1cccc(C)c1 (stereo not given)	5.8µM*	nt	7%	12µM*	nt	nt
COc1cc(NC(=O)C2CCN(c3nnc(C)c4c(C)n(-c5ccccc5)nc34)CC2)cc(OC)c1	?	nt	6%	?	nt	nt
COc1ccc(C2C(=O)N(C3CCCCCC3)CC(=O)N2CCC2=CCCCC2)cc1 (stereo not given)	15µM*	nt	8%	23µM*	nt	nt
COc1ccc(NC(=O)C2(C)CCN2C(=O)CC2CCCC2)cc1OC (stereo not given)	-9%	6	nt	-24%	6	-2
Nc1nnc2c(n1)CCCC2	-1%	-22	?	2%	-25	-4
COCCNC(=S)N1CCN(c2nc(-c3ccccc3)cs2)CC1	18µM*	-18	nt	?	-8	-11
CCc1ncc(/C=C2\C(=O)Nc3ccccc32)[nH]1	-6%	-3	5%	-3%	-3	?
CC(C)Oc1cccc(OCCN2C(=O)c3ccccc3C2=O)c1	-18%	-12	0%	-5%	-15	?
CCNC(=O)c1ccc(C23CC4CC(CC(C4)C2)C3)o1	15µM*	2	-5%	?	0	14
Cc1ccc(CN2CCC[C@]3(N[C@H](c4ccc(C)cc4)[C@@H]4C(=O)N(Cc5ccccc5)C(=O)[C@@H]43)C2=O)cc1	?	-6	nt	?	0	-2
COc1ccccc1CNS(=O)(=O)c1ccc(-c2cc(C)no2)cc1	0.58µM*	1	0%	0.58µM*	nt	51
CC1CCCN(c2nc3c(c(=O)n(C)c(=O)n3C)n2CCSc2nc3ccccc3s2)C1 (stereo not given)	18µM*	-7	-10%	16µM*	-2	-12
